# Data as given in PubChem BioAssay (EPA / NIEHS).
# Active and inactive are the calls of the source. The calls were made as follows: active = hit-call score of the fitted dose curve at least 0.9, where 1 is the maximum; inactive = score below 0.9.
# Target: Hepatocyte nuclear factor 6 (Homo sapiens) (UniProt Q9UBC0)
# Test: ATG_HNF6_CIS: Attagene CIS-FACTORIAL HepG2 Assay for human Hepatocyte Nuclear Factor 6 (HNF6) (AID 2282952)
# Conditions: HepG2 Attagene cis-factorial HNF6 reporter transcription; actives raise or lower the signal
# Summary of the method: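 Reporter mRNA induction or loss in HepG2 after 24 h exposure; transient cis-MRTU transfection; fragments quantified by capillary electrophoresis; bidirectional analysis, DMSO as negative control.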
# Chain of Hepatocyte nuclear factor 6 (Homo sapiens) (Q9UBC0 whole entry, looked up): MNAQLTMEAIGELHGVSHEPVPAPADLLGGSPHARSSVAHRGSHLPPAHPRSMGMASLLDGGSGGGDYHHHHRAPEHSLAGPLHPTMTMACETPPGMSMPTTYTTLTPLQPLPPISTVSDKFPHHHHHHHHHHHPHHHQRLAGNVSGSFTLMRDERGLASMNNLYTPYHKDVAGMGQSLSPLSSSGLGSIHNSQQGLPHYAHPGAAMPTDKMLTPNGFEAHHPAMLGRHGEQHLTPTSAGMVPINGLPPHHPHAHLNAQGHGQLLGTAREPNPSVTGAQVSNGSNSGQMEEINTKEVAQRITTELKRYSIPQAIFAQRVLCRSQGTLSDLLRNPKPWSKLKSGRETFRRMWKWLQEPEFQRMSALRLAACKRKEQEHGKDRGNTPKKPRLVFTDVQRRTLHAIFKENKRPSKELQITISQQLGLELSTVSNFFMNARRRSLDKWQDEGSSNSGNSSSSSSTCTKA
Structure (SMILES),outcome,AC50
c1ccc2occc2c1,inactive,–
CN(C)CCCN1c2ccccc2Sc2ccc(Cl)cc21,–,20.8 µM (active)
O=C1CCCCC1,inactive,–
CC(C)OC(=O)C(C)(C)Oc1ccc(C(=O)c2ccc(Cl)cc2)cc1,inactive,–
Cc1ccc(C(C)(C)C)c(O)c1,inactive,–
Nc1nc(=S)c2[nH]cnc2[nH]1,inactive,–
CO[C@@H]1COCC[C@@H]1N[C@@H]1CC[C@@](C(=O)N2CCc3ncc(C(F)(F)F)cc3C2)(C(C)C)C1,inactive,–
CCCCCCCCCCCCCCCCO,inactive,–
CC(=O)OC1CC(C)OC(C)O1 (stereo not drawn),inactive,–
CC1(C)C(=O)NC(=O)N1CO,inactive,–
Cn1cnc2c1c(=O)[nH]c(=O)n2C,inactive,–
CC(C)(O)c1ccc(CNC(=O)c2cccnc2Oc2ccc(F)cc2)cc1,inactive,–
CCCC(=O)O,inactive,–
COC(=O)CCC(=O)OC,inactive,–
C#CC(O)C(CC)CCCC (stereo not drawn),–,144 µM (active)
NCCOCCOCCN,inactive,–
NC=O,inactive,–
O=C(O)c1[nH]n(-c2ccc(S(=O)(=O)O)cc2)c(=O)c1N=Nc1ccc(S(=O)(=O)O)cc1,inactive,–
CCc1nc(N)nc(N)c1-c1ccc(Cl)cc1,–,100 µM (active)
Nc1nc(Cl)nc2c1ncn2[C@H]1C[C@H](O)[C@@H](CO)O1,inactive,–
CCCCCCCCCCCCCCOS(=O)(=O)O,inactive,–
Cc1cn([C@H]2C=C[C@@H](CO)O2)c(=O)[nH]c1=O,inactive,–
Cc1c(C)c2c(c(C)c1O)CCC(C)(COc1ccc(CC3SC(=O)NC3=O)cc1)O2 (stereo not drawn),inactive,–
CC1=C(C)S(=O)(=O)CCS1(=O)=O,inactive,–
O=C1O[C@H]([C@H](O)CO)C(O)=C1O,inactive,–
CCc1cc(C2=C(C(=O)O)N(c3ccccc3C(F)(F)F)S(=O)(=O)c3ccccc32)cc2c1OCO2,inactive,–
OCC(CO)n1cnc(-c2ccc(F)cc2)c1-c1ccnc(Oc2ccccc2)n1,inactive,–
CC(C)COC(=O)CCCCC(=O)OCC(C)C,inactive,–

# Target: Heat shock factor protein 1 (Homo sapiens) (UniProt Q00613)
# Test: ATG_HSE_CIS: Attagene CIS-FACTORIAL HepG2 Assay for human Heat Shock Transcription Factor 1 (HSE) (AID 2282953)
# Conditions: HepG2 HSE cis-reporter, Attagene RNA transcription; actives raise or lower the signal
# Summary of the method: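 Using HepG2 with transfected cis-driven reporter constructs, compound effects on endogenous factor activity are scored as reporter mRNA change at 24 h. Detection: RT-PCR, HpaI digestion, capillary electrophoresis; bidirectional fitting to DMSO.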
# Chain of Heat shock factor protein 1 (Homo sapiens) (Q00613 whole entry, looked up): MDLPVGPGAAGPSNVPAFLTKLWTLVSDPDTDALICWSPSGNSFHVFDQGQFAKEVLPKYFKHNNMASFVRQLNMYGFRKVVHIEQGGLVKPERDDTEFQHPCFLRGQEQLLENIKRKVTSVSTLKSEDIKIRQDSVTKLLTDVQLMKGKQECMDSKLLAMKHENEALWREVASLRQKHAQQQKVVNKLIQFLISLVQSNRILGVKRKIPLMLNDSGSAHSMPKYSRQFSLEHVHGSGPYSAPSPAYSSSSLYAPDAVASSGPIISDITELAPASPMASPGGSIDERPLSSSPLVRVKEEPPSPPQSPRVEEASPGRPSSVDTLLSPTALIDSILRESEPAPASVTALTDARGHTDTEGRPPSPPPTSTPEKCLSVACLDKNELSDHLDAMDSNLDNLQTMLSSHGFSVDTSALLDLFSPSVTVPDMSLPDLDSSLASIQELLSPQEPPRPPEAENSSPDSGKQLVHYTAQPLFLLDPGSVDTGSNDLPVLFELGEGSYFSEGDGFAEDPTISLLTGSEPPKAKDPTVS
Structure (SMILES),outcome,AC50
c1ccc2occc2c1,inactive,–
O=C1CCCCC1,inactive,–
CC(C)OC(=O)C(C)(C)Oc1ccc(C(=O)c2ccc(Cl)cc2)cc1,inactive,–
Cc1ccc(C(C)(C)C)c(O)c1,inactive,–
Nc1nc(=S)c2[nH]cnc2[nH]1,inactive,–
CO[C@@H]1COCC[C@@H]1N[C@@H]1CC[C@@](C(=O)N2CCc3ncc(C(F)(F)F)cc3C2)(C(C)C)C1,inactive,–
CCCCCCCCCCCCCCCCO,inactive,–
CC1(C)C(=O)NC(=O)N1CO,inactive,–
Cn1cnc2c1c(=O)[nH]c(=O)n2C,inactive,–
CC(C)(O)c1ccc(CNC(=O)c2cccnc2Oc2ccc(F)cc2)cc1,inactive,–
CCCC(=O)O,inactive,–
O=C(O)c1cccnc1,inactive,–
C#CC(O)C(CC)CCCC (stereo not drawn),inactive,–
NCCOCCOCCN,inactive,–
NC=O,inactive,–
O=C(O)c1[nH]n(-c2ccc(S(=O)(=O)O)cc2)c(=O)c1N=Nc1ccc(S(=O)(=O)O)cc1,inactive,–
CCc1nc(N)nc(N)c1-c1ccc(Cl)cc1,inactive,–
Nc1nc(Cl)nc2c1ncn2[C@H]1C[C@H](O)[C@@H](CO)O1,inactive,–
CCCCCCCCCCCCCCOS(=O)(=O)O,inactive,–
Cc1cn([C@H]2C=C[C@@H](CO)O2)c(=O)[nH]c1=O,inactive,–
CC1=C(C)S(=O)(=O)CCS1(=O)=O,inactive,–
O=C1O[C@H]([C@H](O)CO)C(O)=C1O,inactive,–
CCc1cc(C2=C(C(=O)O)N(c3ccccc3C(F)(F)F)S(=O)(=O)c3ccccc32)cc2c1OCO2,–,154 µM (active)
OCC(CO)n1cnc(-c2ccc(F)cc2)c1-c1ccnc(Oc2ccccc2)n1,inactive,–
CC(C)COC(=O)CCCCC(=O)OCC(C)C,inactive,–
